Drawing on ChEMBL document CHEMBL5308504, “Tm Shift (DSF) assay results for EUbOPEN Chemogenomics Library” (2023), this text covers ΔTm for 26 molecules.

Holding throughout (settings): Compound concentration 20.0 uM, Protein concentration 2.0 uM, Result type QC Liability
The target of test [1] is Tyrosine-protein kinase ABL1 (Homo sapiens) (UniProt P00519).
Test [2] deals with Cyclin-dependent kinase 2 (Homo sapiens) (UniProt P24941).
Test [3] addresses Casein kinase I isoform delta (Homo sapiens) (UniProt P48730).
The target in test [4] is Glycogen synthase kinase-3 beta (Homo sapiens) (UniProt P49841).
Glycogen synthase kinase-3 beta (Homo sapiens), sequence (P49841 whole entry, looked up): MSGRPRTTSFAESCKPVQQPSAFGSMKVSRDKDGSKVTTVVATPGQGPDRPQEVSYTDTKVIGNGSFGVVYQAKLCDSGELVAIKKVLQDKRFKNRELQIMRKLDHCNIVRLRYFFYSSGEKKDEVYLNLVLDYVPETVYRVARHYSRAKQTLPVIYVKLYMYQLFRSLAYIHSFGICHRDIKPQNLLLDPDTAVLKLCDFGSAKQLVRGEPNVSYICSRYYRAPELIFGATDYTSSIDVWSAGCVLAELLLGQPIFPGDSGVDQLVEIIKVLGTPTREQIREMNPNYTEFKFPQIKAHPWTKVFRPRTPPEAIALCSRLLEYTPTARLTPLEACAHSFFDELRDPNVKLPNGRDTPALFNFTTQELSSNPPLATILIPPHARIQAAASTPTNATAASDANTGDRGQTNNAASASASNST
Test [5] has as its target Mitogen-activated protein kinase 1 (Homo sapiens) (UniProt P28482).
For test [6], the target named is T1, Aurora kinase A (Homo sapiens) (UniProt O14965).
T1 sequence (whole entry): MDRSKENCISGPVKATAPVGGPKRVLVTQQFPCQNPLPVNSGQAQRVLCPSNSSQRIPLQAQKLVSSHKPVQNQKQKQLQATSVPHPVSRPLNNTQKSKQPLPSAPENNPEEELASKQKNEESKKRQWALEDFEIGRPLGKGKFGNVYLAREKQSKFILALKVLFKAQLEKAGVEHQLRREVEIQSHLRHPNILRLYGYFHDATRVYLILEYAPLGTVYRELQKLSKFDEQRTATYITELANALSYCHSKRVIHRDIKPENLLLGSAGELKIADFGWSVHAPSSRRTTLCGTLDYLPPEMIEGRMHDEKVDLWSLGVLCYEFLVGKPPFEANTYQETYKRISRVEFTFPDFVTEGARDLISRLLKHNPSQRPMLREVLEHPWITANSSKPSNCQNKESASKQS

Tyrosine-protein kinase ABL1 (Homo sapiens), sequence (P00519 whole entry): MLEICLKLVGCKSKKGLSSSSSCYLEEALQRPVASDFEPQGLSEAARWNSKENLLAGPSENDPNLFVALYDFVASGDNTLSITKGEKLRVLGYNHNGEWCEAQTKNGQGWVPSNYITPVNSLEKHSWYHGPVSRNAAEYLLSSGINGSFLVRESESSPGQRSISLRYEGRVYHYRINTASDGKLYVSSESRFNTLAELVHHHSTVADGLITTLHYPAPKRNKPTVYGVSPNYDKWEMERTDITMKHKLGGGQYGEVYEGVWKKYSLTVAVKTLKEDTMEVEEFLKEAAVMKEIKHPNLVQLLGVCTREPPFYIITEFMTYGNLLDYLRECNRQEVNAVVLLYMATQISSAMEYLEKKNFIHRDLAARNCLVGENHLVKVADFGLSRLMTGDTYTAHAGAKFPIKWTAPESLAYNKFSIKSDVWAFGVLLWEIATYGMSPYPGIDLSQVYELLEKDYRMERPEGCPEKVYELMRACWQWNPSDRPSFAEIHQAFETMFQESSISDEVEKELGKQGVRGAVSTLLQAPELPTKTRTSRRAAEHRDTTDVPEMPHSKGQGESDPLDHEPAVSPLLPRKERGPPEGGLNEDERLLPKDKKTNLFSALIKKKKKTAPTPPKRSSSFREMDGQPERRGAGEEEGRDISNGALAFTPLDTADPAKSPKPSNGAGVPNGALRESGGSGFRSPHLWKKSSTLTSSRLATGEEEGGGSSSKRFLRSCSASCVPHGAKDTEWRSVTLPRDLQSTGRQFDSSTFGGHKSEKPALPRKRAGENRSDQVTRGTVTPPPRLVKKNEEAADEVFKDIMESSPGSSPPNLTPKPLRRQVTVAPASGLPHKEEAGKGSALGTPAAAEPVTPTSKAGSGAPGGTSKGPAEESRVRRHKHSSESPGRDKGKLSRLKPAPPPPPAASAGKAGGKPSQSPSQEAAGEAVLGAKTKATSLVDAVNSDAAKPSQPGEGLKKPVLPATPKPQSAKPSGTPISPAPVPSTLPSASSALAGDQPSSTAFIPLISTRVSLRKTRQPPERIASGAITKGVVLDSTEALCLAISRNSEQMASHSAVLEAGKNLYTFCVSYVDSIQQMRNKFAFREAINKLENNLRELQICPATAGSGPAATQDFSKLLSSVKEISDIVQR
Casein kinase I isoform delta (Homo sapiens), sequence (P48730 whole entry, looked up, canonical isoform): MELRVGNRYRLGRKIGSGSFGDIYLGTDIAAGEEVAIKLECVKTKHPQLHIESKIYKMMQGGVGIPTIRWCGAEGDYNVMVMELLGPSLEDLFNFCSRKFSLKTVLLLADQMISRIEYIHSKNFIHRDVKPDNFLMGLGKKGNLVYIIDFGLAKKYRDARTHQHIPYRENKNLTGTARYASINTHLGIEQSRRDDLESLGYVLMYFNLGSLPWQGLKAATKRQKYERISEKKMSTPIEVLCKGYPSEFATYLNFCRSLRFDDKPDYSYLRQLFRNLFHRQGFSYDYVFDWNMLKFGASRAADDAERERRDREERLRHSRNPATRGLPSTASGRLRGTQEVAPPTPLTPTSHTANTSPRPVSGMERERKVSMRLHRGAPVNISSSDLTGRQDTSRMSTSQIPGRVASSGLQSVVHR
Mitogen-activated protein kinase 1 (Homo sapiens), sequence (P28482 whole entry): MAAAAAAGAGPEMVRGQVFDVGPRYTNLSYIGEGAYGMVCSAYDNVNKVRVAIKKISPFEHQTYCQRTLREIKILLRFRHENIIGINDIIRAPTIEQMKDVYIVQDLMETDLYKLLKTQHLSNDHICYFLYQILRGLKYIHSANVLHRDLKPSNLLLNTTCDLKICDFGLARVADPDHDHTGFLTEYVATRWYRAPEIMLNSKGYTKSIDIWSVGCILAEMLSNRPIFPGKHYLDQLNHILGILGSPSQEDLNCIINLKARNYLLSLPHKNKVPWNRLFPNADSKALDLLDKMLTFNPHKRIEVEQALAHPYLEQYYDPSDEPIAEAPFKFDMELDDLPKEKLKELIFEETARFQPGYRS

The ΔTm is the change in melting temperature against a reference sample. For `Cc1ncsc1-c1ccc(CNC(=O)[C@@H]2C[C@@H](O)CN2C(=O)[C@@H](NC(=O)CCCCNC(=O)c2ccc(-c3ccc(N4CCN(C)CC4)c(NC(=O)c4c[nH]c(=O)cc4C(F)(F)F)c3)cc2)C(C)(C)C)cc1`, the ΔTm is -3.44 °C in test [1]; 1.06 °C in test [2]; 0.88 °C in test [3]; -0.58 °C in test [4]; -2.62 °C in test [5]; 0.62 °C in test [6].
Take `CC(=O)N(CCN(C)C)c1ccc(N/C(=C2\C(=O)Nc3cc(Cl)ccc32)c2ccccc2)cn1`: the ΔTm in test [1] amounted to 8.38 °C; in test [2], 3.16 °C; in test [3], 2.87 °C; in test [4], 11.3 °C; in test [5] it was 0.38 °C; in test [6], 7.54 °C.
On to `COc1c(-c2cn(C3CCC(=O)NC3=O)nn2)csc1C(=O)N1CCCC1` (stereo unspecified), for which the ΔTm in test [1] is 0.22 °C; in test [2], 0.04 °C; in test [3] it was 0 °C; in test [4], -0.65 °C; in test [5], 0.26 °C; in test [6] it was -1.14 °C.
For `CCc1ccc(N(CC(C)C)S(=O)(=O)c2ccc(OCC3CCOCC3)c(CO)c2)cc1`, the thermal shift (ΔTm) in test [1] was -3.79 °C; in test [2] it was 0.33 °C; in test [3] it was 0.71 °C; in test [4], 0 °C; in test [5] it was 0.2 °C; in test [6], -8.48 °C.
For `CS(=O)(=O)NCC[C@H](NC(=O)c1cncc2c1cnn2-c1ccc(F)cc1)c1ccnc(S(C)(=O)=O)c1`, the ΔTm in test [1] was -0.12 °C; in test [2] it was -0.17 °C; in test [3], 0.57 °C; in test [4] it was -1.34 °C; in test [5] it was 0.26 °C; in test [6], 0.06 °C.
In the case of `COc1cc(N(C)c2ccnc3ccc(C(F)(F)F)cc23)cc(OC)c1OC`, the ΔTm is 0.48 °C in test [1]; -0.12 °C in test [2]; 1.1 °C in test [3]; -0.36 °C in test [4]; 0.28 °C in test [5]; -0.2 °C in test [6].
In the case of `Cc1ccc(-n2nc(C(C)(C)C)cc2NC(=O)Nc2ccccc2F)cc1`, the ΔTm in test [1] was 1.53 °C; in test [2], 1.51 °C; in test [3], 2.52 °C; in test [4], -0.41 °C; in test [5] it was 3.34 °C; in test [6], -1.69 °C.
Consider `N=C(N)NCCC[C@H](NC(=O)CC1(CC(=O)N2CCN(C(c3ccccc3)c3ccccc3)CC2)CCCC1)C(=O)NCc1ccccc1`, for which the shift in melting temperature (ΔTm) in test [1] is -0.53 °C; in test [2] it was -1.78 °C; in test [3] it was 0.02 °C; in test [4], -1.84 °C; in test [5], -0.93 °C; in test [6], -0.79 °C.
Take `CNC(=O)c1ccc(C)c(-n2c(C)cc(OCc3ccc(F)cc3F)c(Br)c2=O)c1`: the ΔTm in test [1] is -0.5 °C; in test [2], -0.88 °C; in test [3] it was -0.45 °C; in test [4] it was -1.44 °C; in test [5] it was -0.46 °C; in test [6] it was -1.48 °C.
As for `CCS(=O)(=O)Nc1cccc(Oc2cc(F)cc(Nc3ccc(I)cc3F)c2NS(=O)(=O)C2CC2)c1`, the ΔTm is 1.05 °C in test [1]; 0.19 °C in test [2]; 0.44 °C in test [3]; 2.25 °C in test [4]; -1.88 °C in test [5]; 0.23 °C in test [6].
As to `NCCCc1c(C(=O)O)[nH]c2ccc(C(=O)Nc3ccccc3)cc12`, the ΔTm in test [1] is 0.08 °C; in test [2], 0.25 °C; in test [3] it was 0.53 °C; in test [4], -0.39 °C; in test [5], 0.25 °C; in test [6], -1.5 °C.
With `COc1cc(N[C@@H]2CCCC[C@]2(O)C(F)(F)F)ccc1F`, the ΔTm in test [1] was 0.29 °C; in test [2] it was 0.72 °C; in test [3], 0.65 °C; in test [4] it was -0.31 °C; in test [5], 0.4 °C; in test [6], -1.49 °C.
Turning to `CN1CCC(F)(Cn2cnc(-c3ccc(F)cn3)c2-c2ccnc3[nH]ccc23)CC1`, the ΔTm in test [1] is 0.05 °C; in test [2], 0.48 °C; in test [3], 8.14 °C; in test [4], -0.54 °C; in test [5], 0.37 °C; in test [6], -0.98 °C.
Consider `Fc1ccc(Cl)cc1-c1nc(Nc2ccncc2)c2nccnc2n1`, for which the ΔTm in test [1] was 0.4 °C; in test [2], 1.19 °C; in test [3] it was 2.24 °C; in test [4], 0.58 °C; in test [5], 0.56 °C; in test [6] it was -0.16 °C.
On to `Cc1nc2c(cc1F)c(-c1nnc3c(n1)NC(=O)C3(C)C)nn2Cc1cccc(F)c1F`, for which the ΔTm in test [1] was 0.8 °C; in test [2] it was 0.74 °C; in test [3], 0.12 °C; in test [4], -0.14 °C; in test [5], 0.44 °C; in test [6], -0.06 °C.
For the molecule `CN(C)CCC[C@@]1(c2ccc(F)cc2)OCc2cc(C#N)ccc21`, the thermal shift (ΔTm) in test [1] was 0.61 °C; in test [2] it was 0.64 °C; in test [3], -0.32 °C; in test [4], -0.03 °C; in test [5] it was 0.7 °C; in test [6] it was -0.23 °C.
`COc1cc(-c2cc3ncccc3c(OC[C@H]3CNC(=O)C3)n2)cc(OC)c1OC1CCOCC1`: the ΔTm was 1.45 °C in test [1]; -0.03 °C in test [2]; 2.63 °C in test [3]; -0.87 °C in test [4]; 0.16 °C in test [5]; 5.56 °C in test [6].
Take `Cc1ccc(NC(=O)c2ccc3c(c2)OCCO3)cc1NC(=O)c1ccc2nc(OCCN3CCCC3)ccc2c1`: the ΔTm is 2.56 °C in test [1]; 1.06 °C in test [2]; 1.91 °C in test [3]; 0.36 °C in test [4]; 0.33 °C in test [5]; -0.43 °C in test [6].
Consider `C[C@@H]1C[C@H](C)CN(c2ncc(Cl)c(Nc3ccc4c(c3)cc(OC(C)(C)C(=O)O)c(=O)n4C)n2)C1`, for which the ΔTm in test [1] is -0.58 °C; in test [2], 0.18 °C; in test [3], -0.08 °C; in test [4] it was -1.47 °C; in test [5], 0.14 °C; in test [6], 0.18 °C.
For the molecule `COCCc1ccc(-c2c(C)nc3c(N4CCOCC4)ccnn23)cn1`, the ΔTm was 0.28 °C in test [1]; 0.2 °C in test [2]; 0.24 °C in test [3]; -0.61 °C in test [4]; 0.69 °C in test [5]; 0.4 °C in test [6].
For `CC(=O)c1ccc2c(c1)/C(=C(/NC1CCN(C)CC1)c1ccc3c(c1)OCO3)C(=O)N2`, the ΔTm in test [1] was determined as 0.16 °C; in test [2] it was 4.87 °C; in test [3] it was 2.46 °C; in test [4] it was 15.5 °C; in test [5], 0.57 °C; in test [6], 0.78 °C.
Turning to `O=C(NC[C@@H]1[C@H]2CN(C(=O)OCc3cc(C(F)(F)F)cc(C(F)(F)F)c3)C[C@@H]12)c1ccc2[nH]nnc2c1`, the ΔTm was -2.53 °C in test [1]; -9.8 °C in test [2]; 0.69 °C in test [3]; -10.5 °C in test [4]; -10.3 °C in test [5]; 0.61 °C in test [6].
On to `CC(=O)Nc1ncc(CN2CCC[C@H](Cc3cc(C)nc(C)c3)C2)s1`, for which the ΔTm is 0.26 °C in test [1]; -0.34 °C in test [2]; -0.41 °C in test [3]; -0.15 °C in test [4]; 0.35 °C in test [5]; 0.39 °C in test [6].
For the molecule `COc1nc2ccc([C@@](O)(c3ccccc3)C3CCN(C(C)=O)CC3)cc2c(Cl)c1Cc1ccc(-n2cccn2)cc1`, the ΔTm was -0.06 °C in test [1]; -0.4 °C in test [2]; -0.56 °C in test [3]; -3.26 °C in test [4]; 0.14 °C in test [5]; -0.6 °C in test [6].
On to `CC(C)(O)c1coc(S(=O)(=O)NC(=O)Nc2c3c(cc4c2CCC4)CCC3)c1`, for which the ΔTm was found to be 0.65 °C in test [1]; 1.24 °C in test [2]; 0.37 °C in test [3]; 0.29 °C in test [4]; 0.43 °C in test [5]; 0.25 °C in test [6].
As for `O=C(O)/C=C/c1ccc(Cn2ccnc2)cc1`, the ΔTm came out at 0.1 °C in test [1]; 0.39 °C in test [2]; 0.22 °C in test [3]; 0.69 °C in test [4]; 0.29 °C in test [5]; 0.06 °C in test [6].
